# Source: PubChem BioAssay
# Hits are enriched below; roughly 7% of the tested compounds scored in any of these assays.
# BAZ2B inh: qHTS Assay for Inhibitors of BAZ2B | Bromodomain adjacent to zinc finger domain protein 2B (Homo sapiens), Q9UIF8 | AlphaScreen BAZ2B-H3K14Ac peptide displacement | Potency, µM (highest dose often 114 µM), hits mostly inhibitors | 360,000 compounds, 4.4% hits; also: nearly all actives have a fitted effect of over 60% in size
#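 BAZ2B 50 nM plus b-H3(5-23)K14Ac 50 nM, PBS pH 7.4/0.01% Tween-20, 30 min RT; compound added (max 110 uM), 30 min RT; streptavidin donor/Ni-chelate acceptor beads 10 ug/mL final, 20 min dark; AlphaScreen read.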
# GCN5L2 inh: qHTS Assay for Inhibitors of GCN5L2. Histone acetyltransferase KAT2A (Homo sapiens), Q92830. GCN5L2 HAT assay, ThioGlo1 CoA-SH fluorescence. Potency, µM (titrated, usually from 58.9 µM), hits mostly inhibitors. 390,000 compounds, 0.21% hits. AID 504327, 2011
#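 Free CoA generated was detected with ThioGlo1 (50uM) fluorescence at Ex340nm/Em540nm, read immediately and after 20 min at room temperature. Enzyme, 20 nM in HEPES pH 7.5 buffer, saw compounds 15 min before adding 75uM H3(1-25) peptide and 70uM acetyl-CoA.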
# PLK1 PBD inh: qHTS for Inhibitors of PLK1-PDB (polo-like kinase 1 - polo-box domain): Primary Screen. Serine/threonine-protein kinase PLK1 (Homo sapiens), P53350. Plk1 PBD binding of FITC phosphopeptide, fluorescence polarization. Potency, µM, most hits filed as inhibitors. 360,000 compounds, 2.8% hits; also: series mostly up to about 57 µM; nearly all actives have a fitted effect of over 65% in size
# Target sequence (P53350 whole entry, looked up, the tested form may be a part): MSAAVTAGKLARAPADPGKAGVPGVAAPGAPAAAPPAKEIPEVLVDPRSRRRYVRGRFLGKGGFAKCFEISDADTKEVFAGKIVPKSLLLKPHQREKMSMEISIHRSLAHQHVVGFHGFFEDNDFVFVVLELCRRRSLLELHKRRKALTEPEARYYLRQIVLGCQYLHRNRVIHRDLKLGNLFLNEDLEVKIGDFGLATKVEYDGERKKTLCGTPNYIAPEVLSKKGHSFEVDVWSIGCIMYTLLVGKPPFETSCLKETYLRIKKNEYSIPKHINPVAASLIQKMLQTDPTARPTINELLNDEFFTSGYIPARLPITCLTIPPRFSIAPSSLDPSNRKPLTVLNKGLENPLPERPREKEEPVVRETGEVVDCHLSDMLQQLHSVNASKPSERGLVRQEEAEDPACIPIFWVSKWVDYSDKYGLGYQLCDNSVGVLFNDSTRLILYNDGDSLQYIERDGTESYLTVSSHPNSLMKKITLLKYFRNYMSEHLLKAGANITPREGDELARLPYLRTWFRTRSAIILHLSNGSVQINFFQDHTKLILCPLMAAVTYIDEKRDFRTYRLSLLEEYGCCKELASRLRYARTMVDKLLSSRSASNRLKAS
# HP1b binding inh: HTS for Inhibitors of HP1-beta Chromodomain Interactions with Methylated Histone Tails. Chromobox protein homolog 1 (Homo sapiens), P83916. AlphaScreen HP1-beta / biotin-H3K9me3 peptide binding. Potency, µM (top dose mostly 114 µM), actives largely listed as inhibitors. 390,000 compounds, 0.56% hits. AID 540317, 2011; also: nearly all actives have a fitted effect of over 70% in size
#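 AlphaScreen: HP1-beta (50 nM) preformed 30 min with biotin-H3(1-18)K9me3 peptide (50 nM) in PBS pH 7.4, 0.01% Tween-20. Compound added for 30 min at RT, then streptavidin donor/nickel chelate acceptor beads (10 ug/mL) for 30 min.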
# JMJD2A Tudor: qHTS Assay for Inhibitors of JMJD2A-Tudor Domain. Lysine-specific demethylase 4A (Homo sapiens), O75164. AlphaScreen JMJD2A-Tudor / H3K4me3 peptide binding. Potency, µM (titrated, usually from 114 µM), hits mostly inhibitors. 390,000 compounds, 4.4% hits; also: nearly all actives have a fitted effect of over 50% in size
# PI5P4K alpha inh: qHTS for Inhibitors of phosphatidylinositol 5-phosphate 4-kinase (PI5P4K); 330,000 compounds, 1.2% hits; AID 652105, 2013; PI5P4Kalpha enzyme, ADP-Glo luminescence, 60 min; hits give low values; max response, %; active = max response of -50% or lower; inconclusive = between -30% and -50%; inactive = -30% or higher; also: value at the top dose of about 77 µM
#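 ADP-Glo luminescence end-point read after a 60 min room-temperature kinase reaction of PI5P4Kalpha plus substrate, initiated with ATP at 5 microM final. Buffer: 0.038 M HEPES pH 7.4, EGTA, 0.1% CHAPS, 5% DMSO.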
# Hits are given with their value; – = inactive; ? = inconclusive; · = no result shown; [ ] = dose if it differs, or a comment. Unless noted, calls follow the shape of the dose curve; as a rule, active = well fitted curve in the direction sought with a large enough effect; inconclusive = small, poorly fitted or top-dose-only effect, or another doubt; inactive = no such curve, though single readings can be large; an effect the other way counts as inactive or inconclusive.
SMILES,BAZ2B inh,GCN5L2 inh,PLK1 PBD inh,HP1b binding inh,JMJD2A Tudor,PI5P4K alpha inh
Cn1c(Cc2nc(-c3cnccn3)no2)nnc1SCC(=O)Nc1ccccc1,–,–,–,–,–,–
CC(C)(C)c1n[nH]c2c1CCCC2,–,–,26.7µM,–,89.1µM,–
CCc1ccc(OCC2c3cc(OC)c(OC)cc3CCN2C(=O)Cc2ccc(OC)c(OC)c2)cc1 (stereo not drawn),?,–,·,?,?,·
COc1cccc(NC(=O)CSC2=Nc3ccccc3C3=NC(CC(=O)NCc4ccc5c(c4)OCO5)C(=O)N23)c1 (stereo not drawn),–,–,·,–,–,·
CC(C)CN1CC(C(=O)O)CC1=O (stereo not drawn),–,–,–,–,–[11.4 µM],–
Cc1nccn1CC(=O)N/N=C/c1ccccc1O,45µM,–,–,–,56µM,–
COc1ccc(C(CC(=O)N2CCCC(C)C2)c2c(OC)cc(OC)c3c(-c4ccccc4)cc(=O)oc23)cc1 (stereo not drawn),44.7µM,–,?,–,44.7µM,?
O=C1C2=C(C(=O)c3ccccc31)C1O[C@](c3ccsc3)(Cc3c1ccc1ccccc31)O2,11µM,?,·,·,·,·
CC(=O)Nc1ccc(NC(=O)c2ccnn2C)cc1,·,·,–,–,–,–
C#CCOCCOCCOCCNc1nc(N2CCN(C(=O)[C@H](CCC(=O)O)n3cc([C@@H](N)[C@H](C)CC)nn3)CC2)nc(N2CCN(C(=O)[C@H](CCC(=O)O)n3cc([C@@H](N)CCSC)nn3)CC2)n1,·,–,–,–,50.1µM,–
COc1ccc2[nH]c3c(c2c1)CCN1C(=O)C(CC(=O)NCc2ccco2)C[C@H](C(=O)N2CCCCC2)[C@@]31CCc1ccccc1 (stereo partly drawn),·,–,–,–,?,–
CCN(CC)C(=O)C1CCCN(Cc2ccc(N(C)C)cc2)C1 (stereo not drawn),32µM,–,–,?,45µM,–
COc1ccccc1CNC(=O)Cn1c(=O)nc(-c2ccccc2)c2ccccc21,–,–,·,–,–,·
Cc1ccc(S(=O)(=O)NCC(c2ccc(N(C)C)cc2)N2CCc3ccccc32)cc1C (stereo not drawn),6.3µM,–,·,–,7.1µM,·
CCn1cc(C(=O)NCCc2ccc(OC)c(OC)c2)c(=O)c2cc(S(=O)(=O)N3CCC(C)CC3)ccc21,·,–,·,–,–,·
O=C(COC(=O)c1cccc(Br)c1)NCc1ccco1,·,–,–,?,17.8µM,?
Cc1ccc(S(=O)(=O)N2CCN(c3nc(-c4cncn4C)nc4ccccc34)CC2)cc1,·,·,·,–,?,·
CCOc1ccc(NC(=S)N2CCC(C(=O)c3ccc(OC)cc3)CC2)cc1,·,·,–,·,·,–
O=C(/C(=N/O)c1ccccc1)c1ccccc1,·,·,–,–,–,–
CSc1nnc(-c2ccccc2)c(-c2ccccc2)n1,–,–,–,–,–,–
O=C(CNC(=O)c1ccc(Cl)cc1)OCC(=O)N1CCCC1,–,–,–,–,–,–
COc1ccc(Nc2nc(Cl)nc(N3CCN(c4ccc(OC)cc4)CC3)n2)cc1,8.9µM,–,·,·,·,·
CCCC(=O)Nc1ccc(NC(=O)c2ccccc2OC)cn1,–,2.24µM,–,–,–,–
Cc1ccc(NC(=O)CCS(=O)(=O)c2ccc3c(c2)NC(=O)C(C)S3)cc1Cl (stereo not drawn),–,–,–,–,–,–
O=C(O)c1cc2nccc(-c3ccco3)n2n1,?,–,–,–,89µM,?
SMILES,BAZ2B inh,GCN5L2 inh,PLK1 PBD inh,HP1b binding inh,JMJD2A Tudor,PI5P4K alpha inh
CCOC(=O)c1c(C)nc(C)c(C(=O)OCC)c1-c1ccc(O)c(OC)c1,–,–,6.7µM,?,–,–
COc1cccc(/C=N/NC(=O)c2ccc(=O)[nH]n2)c1O,50.1µM,–,–,–,79.4µM,–
O=C1C2C=CC=CC2=NC(=S)N1CCN1CCC(=C(c2ccc(F)cc2)c2ccc(F)cc2)CC1 (stereo not drawn),·,–,·,·,·,·
CCOC(=O)C1CCCN(C(=O)c2ccccc2NC(=O)c2nsc3ccccc23)C1 (stereo not drawn),–,–,·,–,–,·
Cc1ccc2nc(Cl)c3cc(C(=O)N(CCN(C)C)Cc4ccco4)sc3c2c1,·,–,–,?,45µM,–
CCOC(=O)N1CCN(CC(O)COCC2=CCC3CC2C3(C)C)CC1 (stereo not drawn),50µM,–,–,?,3.5µM,–
CC(=O)Nc1ccc(N2CCCCC2)cc1,–,–,–,–,–,·
O=C(CS(=O)(=O)c1cccc2nsnc12)NCc1ccccc1,–,–,·,–,–,·
COc1ccc(NC(=O)c2c(NCc3cccc(F)c3)sc3c2CCCC3)c(OC)c1,25.1µM,–,·,?,?,·
O=c1[nH]c(SCc2ccc(OC(F)(F)F)cc2)nc2c1CCC2,·,·,–,·,·,–
Cc1nc(C)c(C(=O)Nc2nc3c(C)cccc3s2)o1,35µM,–,24µM,?,35µM,·
C#CCOCCOCCOCCNc1nc(N2CCN(C(=O)C([C@@H](C)O)n3cc([C@@H](N)CCCCN)nn3)CC2)nc(N2CCN(C(=O)[C@H](CCCN=C(N)N)n3cc(C(N)[C@@H](C)CC)nn3)CC2)n1 (stereo partly drawn),·,–,–,–,56.2µM,–
Cn1c(=O)c(=O)n(C)c2cc(C(=O)NCc3ccccc3Cl)ccc21,–,–,·,–,–,·
O=C1NC[C@H](CCCCN2CCN(Cc3ccccc3)C(=O)C2=O)N(CCc2ccc(O)cc2)C1=O,·,·,–,·,·,–
CC1(C)CC(NC(=O)c2ccccc2)CC(C)(C)N1,–,–,–,–,–,–
CCOc1ccc(NC(=O)c2cccc(S(=O)(=O)NCc3cccnc3)c2)cc1,·,·,–,·,·,–
COc1ccc(NC(=O)c2c(NCc3cccs3)sc3c2CCCCC3)cc1,39.8µM,–,·,–,50.1µM,·
Cc1ccc(O)c(-c2cc3ccccc3[nH]2)c1,45µM,–,–,?,?,–
CC(=O)c1ccc(NC(=O)CN(C)S(=O)(=O)c2cnc[nH]2)cc1,–,–,·,–,–,·
Cc1cccc(-n2c(CNC(=O)Cc3ccccc3)n[nH]c2=S)c1,–,–,–,–,3.98µM,–
CC(=O)c1ccc(N2CCN(C(=S)NCCCN(C)C)CC2)cc1,–,–,–,–,–,–
